# Source: PubChem
# Only some compounds are listed: those with a hit (about 2.4% of all), similar ones and a draw of the others.
# D2 ag-1: agonists of human D2 dopamine receptor (beta-arrestin). DiscoveRx PathHunter D2 beta-arrestin, luminescence, 90 min; 100% = 57 uM dopamine signal. activation, % (concentration not given with the values). actives 0.084% (n = 360,000). AID 624465; in the data active means activation above about 40%; inconclusive means between about 15% and that limit
# Target sequence (P14416 whole entry, looked up): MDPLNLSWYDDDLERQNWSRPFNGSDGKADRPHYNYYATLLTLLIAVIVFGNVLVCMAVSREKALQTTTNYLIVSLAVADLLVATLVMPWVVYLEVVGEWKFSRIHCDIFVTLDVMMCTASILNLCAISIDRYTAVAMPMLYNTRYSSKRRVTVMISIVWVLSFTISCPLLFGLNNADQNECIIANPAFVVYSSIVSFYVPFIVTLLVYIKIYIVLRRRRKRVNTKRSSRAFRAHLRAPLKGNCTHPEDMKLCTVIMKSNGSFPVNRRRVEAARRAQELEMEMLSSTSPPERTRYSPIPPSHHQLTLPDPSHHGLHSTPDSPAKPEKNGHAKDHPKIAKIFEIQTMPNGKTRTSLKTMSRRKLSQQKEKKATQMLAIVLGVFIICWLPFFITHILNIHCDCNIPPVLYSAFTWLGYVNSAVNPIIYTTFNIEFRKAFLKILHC
#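 Agonist mode: compounds alone added to overnight-plated D2 PathHunter cells for 90 min at 37 C, with 57 uM final dopamine (EC100) defining full response. Beta-arrestin recruitment detected by chemiluminescent reagent, read after 1 h at ambient temperature.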
# D2 PAM-1: human D2 receptor positive allosteric modulation. DiscoveRx D2 beta-arrestin cells, luminescence, 90 min; 100% = 57 uM dopamine signal. potentiation, % (concentration not given with the values). actives 0.23% (n = 360,000); in the data active means potentiation above about 50%; inconclusive means mostly about 30% to 49%
#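 D2 cells co-treated with compound plus 50 nM dopamine (EC20) for 90 min at 37 deg C to detect potentiation. Beta-arrestin recruitment was read as enzyme-fragment luminescence after 1 h at ambient temperature. Full response was set by 57 uM dopamine.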
# D2 PAM-2: D2 dopamine receptor (human) potentiation | P14416 | HEK293 T-REx D2, calcium flux, EC20 dopamine potentiation | potentiation, % at 10 µM | actives 0.34% (n = 340,000);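 active means potentiation over 3 SD above the plate norm, cut at about 30% in these data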; further: 0% is about no effect
#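 Tetracycline-induced Hek293 Trex D2 cells, force-coupled to calcium, loaded with no-wash calcium dye. Compound added with 180 s kinetic read for agonism, then EC20 dopamine and a further 180 s read for potentiation.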
# D2 antag: antagonizes the human D2 dopamine receptor. actives 2% (n = 340,000). HEK293 TREx D2 cells, calcium flux, dopamine EC80. P14416. inhibition, % at 10 µM; in the data active means inhibition above about 30%; inactive means below that, where a call was filed; further: 0% is about no effect
#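 Measurement of antagonist activity uses fluorescent calcium dye in inducible HEK293 T-REx D2 cells: 10 s baseline, compound addition with 180 s read, EC80 dopamine addition with a further 180 s read.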
# D2 ag-2: activates the human D2 dopamine receptor; P14416; HEK293 T-REx D2 cells, calcium flux agonist mode; activation, % at 2 µM; actives 0.53% (n = 340,000); AID 485358;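 active means activation over 3 SD above normal in the single-dose calcium agonist read, cut at about 30% in these data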; further: 0% is about no effect
#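 HEK293 Trex D2 cells, tetracycline-induced, o/n 30 C 5% CO2; no-wash Ca dye, RT 30–90 min; 10-cycle baseline, 23 nl cpd added, kinetic Ca read 180 s; agonist hits = positive Ca response.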
# Active calls of the source: *; ? = inconclusive; nt = not tested or not shown.
SMILES,D2 ag-1,D2 PAM-1,D2 PAM-2,D2 antag,D2 ag-2
CCc1cccc(C)c1NC(=O)Cn1ccn(Cc2ccc(Cl)cc2)c(=O)c1=O,nt,nt,-3,nt,0
C/C(=N\NC=O)c1ccncc1,-18,-8,30*,3,0
O=C1CCCCCC1C1(O)C(=O)Nc2ccccc21 (configuration not stated),2,-4,42*,-4,1
COc1ccc(CCN2C(=O)CN=C2Nc2ccc(F)cc2)cc1OC,-3,-4,-2,6,-1
CN(C)S(=O)(=O)c1ccc(C(=O)OCCc2ccccc2)cc1,-2,0,37*,3,1
CCCCCCn1c(=O)c(Cc2ccccc2)c(O)c2ccccc21,-7,-5,4,-5,0
CCOC(=O)CSc1nc2cc3c(cc2cc1CC)OCCO3,-5,-23,75*,-13,1
O=C(CCCCCn1c(=O)[nH]c2ccsc2c1=O)N1CCCCC1,-3,-7,6,9,-1
CSc1ccc(CCNC(=O)CCc2c(C)nc3c(-c4ccccc4)c(C)nn3c2C)cc1,nt,nt,12,nt,0
COc1ccc(Cl)cc1NC(=O)CN1C(=O)COc2ccc(S(=O)(=O)NC3CCCC3)cc21,nt,nt,-13,nt,1
CCCC(=O)Nc1nnc(SCc2cc(=O)c3cc(C)ccc3[nH]2)s1,nt,nt,4,nt,0
COc1ccc(NS(=O)(=O)c2ccc(NC(=O)c3ccccn3)cc2)cc1,13,0,73*,-1,0
CCc1c(O)nc(SCC(=O)N(CC)CC)[nH]c1=O,-2,3,0,34*,-1
COc1ccccc1-c1nnc(SCC(=O)c2ccc(F)cc2)n1-c1ccccc1,nt,nt,-1,nt,0
O=C(O)c1ccnc(Cl)c1,1,-8,2,32*,-2
CCCn1c(SCC(=O)Nc2nnc(CC)s2)nnc1-c1ccco1,-1,29,38*,7,0
O=C(COC(=O)c1ccccc1)c1ccc(S(=O)(=O)N2CCCCC2)cc1,-6,1,10,-3,0
Cc1ccc2ncccc2c1,-1,-8,6,-7,0
O=C(CSCC(=O)Nc1cccc2ccccc12)Nc1cccc2ccccc12,1,-6,nt,nt,nt
CCOC(=O)Cc1csc(NC(=O)COc2ccc3ccccc3c2)n1,-1,3,-4,59*,1
Cc1oc2c(c1C(=O)c1ccc(Cl)cc1)C(=O)C(=O)c1ccccc1-2,15,109*,3,1,0
CCN(CC)S(=O)(=O)c1cccc(NC(=O)COC(=O)C2COc3ccccc3O2)c1 (configuration not stated),1,-12,-9,13,-1
Cc1ccc(S(=O)(=O)N(Cc2ccc(F)cc2)Cc2ccco2)cc1,3,-3,-17,-18,0
CCC1(c2ccccc2)C(=O)NCNC1=O,-4,-3,4,33*,2
CC1=NN(C(N)=S)C(=O)C1N=Nc1ccccc1Cl (configuration not stated),-6,-1,6,-9,1
SMILES,D2 ag-1,D2 PAM-1,D2 PAM-2,D2 antag,D2 ag-2
COc1ccc(/C=N/NC(=O)c2sccc2OCc2ccc(F)cc2)cc1OC,-2,17,-8,37*,-1
Cc1cccc(C(=O)OCC(=O)N2CCCCCC2)c1,0,-16,11,31*,0
COc1ccccc1C(=O)Nc1ccc(C(=O)OCc2cc(=O)n3c4c(sc3n2)CCCC4)cc1,nt,nt,1,nt,-1
Cc1ccc[n+](CC(=O)Nc2cccc([N+](=O)[O-])c2)c1,-9,-14,-27,32*,-1
Cc1ccc(NC(=O)N2CCCC2C(=O)NCC2CCCCC2)cc1 (configuration not stated),-1,-6,-5,35*,0
CC(C)C(=O)NCCSc1c[nH]c2ccccc12,-1,-3,7,31*,0
COC(=O)c1ccc(NC(=O)Cn2nc(C(=O)Nc3ccc(C)cc3)ccc2=O)cc1,-4,-2,-1,30*,-1
O=C(O)c1cccc(CN2C(=O)c3ccccc3C2=O)c1,-3,-4,2,-17,0
COc1ccc(NC(=O)CC2C(=O)N(c3ccc(C)cc3)C(=O)N2CCc2ccccc2)cc1 (configuration not stated),nt,nt,-7,nt,0
C=CCn1c(SCC(C)=O)nc2scc(-c3ccc(C)o3)c2c1=O,1,-8,23,-6,-2
Cc1ccc2c(C)c(C(=O)Nc3c(C)n(C)n(-c4ccccc4)c3=O)oc2c1C,45*,26,7,-7,14
CCc1ccccc1NC(=O)Cn1c(=O)n(Cc2ccco2)c(=O)c2ccccc21,nt,nt,-8,nt,0
O=C(Nc1ccc(F)cc1)[C@H](CSCc1ccccc1)N1Cc2ccccc2C1=O,nt,nt,-1,nt,2
Cc1c(C)c2cc(Cl)c(O)c(CN(C)C)c2oc1=O,-1,-2,7,35*,0
C/C=C\C(=O)Nc1cccc(C2=NOC3(C2)C[C@@H](C(N)=O)N(C(=O)C2(C)CC2)C3)c1 (some centres not stated),-2,-7,11,34*,-1
COc1ccc2occ(C(C)=O)c2c1,2,-11,-8,11,1
CCN(c1ccccc1C)S(=O)(=O)c1cc2c3c(c1)CCC(=O)N3CCC2,-4,-4,41*,21,-1
CN(c1ccccc1C(=O)Nc1ccc2c(c1)OCO2)S(C)(=O)=O,-2,-4,38*,-11,0
CCOC(=O)c1ccc(N2C(=O)Cc3ccccc3C2=O)cc1,-3,1,5,-8,1
CCN(CC)CCCNC(=O)c1ccccc1NC(=O)C1=CSCCO1,-3,-17,nt,nt,nt
CCOC(=O)C1=C(C)NC(=O)NC1c1cc2c(cc1Br)OCO2 (configuration not stated),-3,-9,51*,-11,0
Cc1nc2c(-c3ccc(F)cc3)c(C)nn2c(C)c1CCC(=O)N1CCOCC1,-7,-2,-18,-13,0
O=C(N/N=C/c1c(O)ccc2ccccc12)c1cccnc1,-3,-2,4,-12,8
CC(=O)Nc1ccc(/C=C2\Sc3ccccc3C2=O)cc1,?,56*,-9,23,3
COc1cccc(NC(=O)C2C3C=CC(O3)C2C(=O)NCc2cccnc2)c1 (configuration not stated),-2,-22,-15,44*,-1
